Source: PubChem BioAssay (National Center for Advancing Translational Sciences (NCATS))
This is a sample that favours compounds with a hit; in the whole collection about 2.9% have one here.
TSHR agonist: activates the human thyroid stimulating hormone receptor. HEK293-CNG-TSHR cells (CNG channel as cAMP sensor), membrane potential dye, cAMP. AID 926. hit rate 0.48% among 73,000. P16473. Potency, µM (top dose mostly 57.1 µM), for the others: at the highest dose activation, most hits filed as activators; active means well fitted activation curve with a large enough effect in the main read-out, with a control signal flat, not every such curve was filed as active; inconclusive means small, poorly fitted or top-dose-only effect, or a change in a side signal; inactive means no such curve, though single readings can be large or run the other way; % of control where 0% means no effect;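 further: the control signal comes from parental cells without the receptor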
Target sequence (P16473 whole entry, looked up): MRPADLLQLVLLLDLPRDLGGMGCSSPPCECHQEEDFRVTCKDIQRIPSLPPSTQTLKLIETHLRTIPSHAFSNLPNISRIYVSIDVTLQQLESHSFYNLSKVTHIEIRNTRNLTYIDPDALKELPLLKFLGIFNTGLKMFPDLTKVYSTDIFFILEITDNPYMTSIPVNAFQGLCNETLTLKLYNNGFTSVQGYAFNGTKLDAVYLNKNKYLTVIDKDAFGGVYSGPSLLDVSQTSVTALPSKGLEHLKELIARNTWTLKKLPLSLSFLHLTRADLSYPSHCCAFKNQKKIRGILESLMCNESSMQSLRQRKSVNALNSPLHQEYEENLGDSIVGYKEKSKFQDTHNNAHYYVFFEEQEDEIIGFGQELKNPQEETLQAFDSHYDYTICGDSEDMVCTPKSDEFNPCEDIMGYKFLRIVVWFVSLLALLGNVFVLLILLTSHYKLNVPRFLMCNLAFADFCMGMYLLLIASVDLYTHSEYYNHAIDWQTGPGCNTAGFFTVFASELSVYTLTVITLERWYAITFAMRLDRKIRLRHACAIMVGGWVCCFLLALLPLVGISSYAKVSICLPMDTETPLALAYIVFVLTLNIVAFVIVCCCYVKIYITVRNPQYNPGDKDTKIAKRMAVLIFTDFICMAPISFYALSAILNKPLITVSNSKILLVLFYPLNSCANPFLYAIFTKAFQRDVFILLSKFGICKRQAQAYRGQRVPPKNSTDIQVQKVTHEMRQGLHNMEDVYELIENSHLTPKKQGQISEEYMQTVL
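HEK 293 cells stably expressing TSHR and a cAMP-gated CNG channel; parental CNG-only cells as counterscreen. Cells preloaded 60 min with membrane potential dye plus 100 uM RO 20-1724, then compound 30 min; fluorescence read at 590 nm.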
HEK293 cAMP cs: parental HEK293 cAMP activation (counter-screen) | parental HEK293 CNG cAMP sensor, membrane potential fluorescence | Potency, µM (highest dose often 57.1 µM), for the others: at the top dose activation, hits mostly activators | hit rate 2.5% among 73,000 | AID 938; active means well fitted activation curve with a large enough effect; inconclusive means small, poorly fitted or top-dose-only effect; inactive means no such curve, though single readings can be large or run the other way; further: % of control where 0% means no effect; nearly all actives have a fitted effect of over 55% in size
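Parental HEK 293 cells stably expressing a modified CNG channel (no TSHR) report cAMP rise as membrane depolarization. Membrane potential dye with 100 uM RO 20-1724 was loaded for 60 min at room temperature, then compound added for 30 min; fluorescence read at 590 nm.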
Active calls of the source: *; ? = inconclusive; · = no result shown; [ ] = dose if it differs, or a comment. Potency means the concentration at half of the fitted maximal effect.

SMILES	TSHR agonist	HEK293 cAMP cs
CCCCNc1nc(C)nc2c1nc(-c1ccccc1)n2CCCN(C)C	22%	28%
Cc1nc(NCCO)c2nc(-c3ccccc3)n(CCCN(C)C)c2n1	9%	7%
O=C(CSc1nc(Nc2ccccc2)nc(N2CCOCC2)n1)Nc1ccc2c(c1)OCCO2	25µM*	10%
COC(=O)c1ccccc1NC(=O)Cn1c(-c2nonc2N)nc2ccccc21	?	16µM*
N#Cc1nc(COc2cccc(Cl)c2)oc1N1CCCC1	?	13µM*
CSCC[C@@H](C(=O)O)N(C)C	15%[11.4 µM]	11%[11.4 µM]
N#C/C(=C\NC(=S)c1ccncc1)c1nc2ccccc2s1	2%[11.4 µM]	-1%[11.4 µM]
Cc1ccc(N(Cc2ccco2)C(=O)c2cccc(S(=O)(=O)N(C)C)c2)cc1	20µM*	20%
C[C@H](Br)C(=O)c1ccc2cc(Br)c3ccccc3c2c1	-1%[11.4 µM]	-5%[11.4 µM]
C[C@@H](N=C(N)N)C(=O)O	0%[11.4 µM]	-1%[11.4 µM]
CCCC[C@@H]1C[C@H]1C(NC(=O)c1ccco1)c1ccc(Cl)cc1 (stereo partly specified)	?	16µM*
COc1ccc(Cn2nnnc2C(c2ccccc2OC)N2CCC(C(N)=O)CC2)cc1 (stereo unspecified)	26%	24%
CCOC(=O)c1c(C)n(CC(O)c2ccccc2)c2ccc(O)cc12 (stereo unspecified)	25µM*	-2%
CCOC(=O)c1sc(NC(=O)CSc2nnnn2-c2ccc(C)cc2)c(C(=O)OCC)c1C	6%[11.4 µM]	15%
COC(=O)[C@@]1(Cc2ccc(OC)cc2)[C@H]2c3cc(C(=O)N4CCCC4)n(CCO)c3C[C@H]2CN1C(=O)c1ccccc1	1%	16%
COc1ccc(Cc2nc(-c3ccc(Br)o3)no2)cc1OC	·	27%
COCC(=O)N1CCC2(CC1)CCN(c1ccccn1)CC2	22%	-8%
CCC(=O)Oc1ccc2c(C)cc(=O)oc2c1C	-7%	-9%
CCCOc1ccc(-c2nc(C#N)c(N3CCN(CC)CC3)o2)cc1	·	31%
COCCn1c(=O)c(C)nc2cnc(Oc3ccc(OC)cc3)nc21	?	32µM*
CN(Cc1ccco1)c1ncnc2ccc(-c3cccnc3)cc12	2%	12%
CCC/C=C(\CCC)C(NS(=O)(=O)CC12CCC(CC1=O)C2(C)C)c1ccc(C(=O)OC)cc1 (stereo unspecified)	·	17%
CCc1cc(C(C)=O)c(O)cc1OCCCCCC(C)(C)c1nn[nH]n1	?	20µM*
O=C(O)COc1ccc2occ(C(=O)c3ccccc3)c2c1	-13%	7%
CCC(=O)NCCC(c1ccco1)c1ccccc1OC (stereo unspecified)	11%	16%
SMILES	TSHR agonist	HEK293 cAMP cs
COc1ccc(N2CCN(C(=O)c3ccc4c(c3)OCO4)CC2)cc1	5%	1%
Cc1ccc(C)c(OCC(=O)Nc2nonc2NC(=O)COc2cc(C)ccc2C)c1	?	25µM*
CN(Cc1ccco1)c1ncncc1-c1ccc2c(c1)OCO2	25µM*	18%
CCOC(=O)c1ccc2ncc(C(=O)OCC)c(NCCCN3CCOCC3)c2c1	1%	9%
Nc1nc(-c2ccccc2)cc(C(F)(F)F)n1	-1%	20%
O=C(Nc1nc2ccccc2n1CCN1CCCCC1)c1ccco1	?	-40%
CCSc1nnc(-c2cccc(S(=O)(=O)N(CC)CC)c2)n1Cc1ccccc1	?	16µM*
Cc1ccc(-n2c(C)cc(C(=O)CSc3nncs3)c2C)cc1	?	25µM*
Cc1cc(N2CCOCC2)nc2ccc(Cc3ccc4nc(N5CCOCC5)cc(C)c4c3)cc12	4%[11.4 µM]	4%[11.4 µM]
O=C(O)c1cc(-c2ccc(-c3ccc(-c4cc(C(=O)O)c5cc(Cl)ccc5n4)cc3)cc2)nc2ccc(Cl)cc12	-6%[11.4 µM]	-14%[11.4 µM]
CCn1c(SCCOc2ccc(Cl)cc2)nnc1-c1cccs1	?	32µM*
COc1ccc(Cn2c(-c3ccco3)nc3oc4cc(OC)ccc4c(=O)c3c2=O)cc1	3.2µM*	-2%
CC1(C)[C@@H](CC(=O)O)CCC[C@@H]1CC(=O)O	-5%[11.4 µM]	7%[11.4 µM]
CCOC(=O)c1c(C)oc2cc(Br)c(O)c(Br)c12	25µM*	11%
O=C(O)/C=C\C(=O)Nc1ncn[nH]1	2%[11.4 µM]	3%[11.4 µM]
O=[N+]([O-])c1ccc([C@@H](Nc2ccccc2)c2ccc3cccnc3c2O)cc1	-3%[11.4 µM]	-1%[11.4 µM]
NC1=N[C@H](c2ccc(Cl)cc2)N(c2ccc(S(=O)(=O)Nc3ncccn3)cc2)C(N)=N1	0%[11.4 µM]	1%[11.4 µM]
O=C1CCC[C@H]2OC12[C@@H](O)CCc1ccccc1 (stereo partly specified)	-6%[11.4 µM]	2%[11.4 µM]
COC(=O)[C@H](C)NC(=O)C/C=C\[C@@H](C)[C@@H](CO)OC	2%[11.4 µM]	4%[11.4 µM]
CCNc1ncc2nc(CCc3ccccc3)c(=O)n(C[C@H]3CCCO3)c2n1	15%	16%
COc1cc(-c2ccc(N=Nc3ccc4c(S(=O)(=O)O)cc(S(=O)(=O)O)c(N)c4c3O)c(OC)c2)ccc1N=Nc1ccc2c(S(=O)(=O)O)cc(S(=O)(=O)O)c(N)c2c1O	-21%	-16%
O=C(Nc1nc2ccccc2n1CCOc1ccc(Cl)cc1)c1ccco1	?	25µM*
COc1ccccc1C1C=C(c2ccccc2)Nc2nnnn21 (stereo unspecified)	?	4µM*
Cc1ccccc1-c1cncnc1NCc1cccs1	?	16µM*
COC(=O)[C@@H]1CC[C@H](C)[C@@H](c2ccc(C)cc2)N1C(=O)c1ccc(/C=N\O[C@@H]2O[C@H](COC(C)=O)[C@H](OC(C)=O)[C@H](OC(C)=O)[C@H]2OC(C)=O)cc1	2%[11.4 µM]	25%[11.4 µM]
SMILES	TSHR agonist	HEK293 cAMP cs
CC[C@H](C)N(C)C(=O)c1cc2ccccc2c(-c2ccccc2Cl)n1	25µM*	?
Cc1ccc(S(=O)(=O)N2CCN(C)CC2)cc1-c1nnc2c3ccccc3c(C)nn12	4µM*	2%
O=C(O)Cn1cc(C(=O)c2ccco2)c2ccccc21	2%	8%
CC(=O)Oc1ccc2occ(C(=O)c3cccs3)c2c1	?	25µM*
Clc1ccccc1-c1ccc2ncnc(NC3CCNCC3)c2c1	11%	9%
CN(C)c1ccc(-c2cncnc2N(C)Cc2ccco2)cc1	·	-3%
CC1(C)Oc2ccc(C(=O)N3CCOCC3)cc2N(CC(=O)N2CCOCC2)C1=O	1%	7%
CN=C(N)/N=C(\N)Nc1cc2ccccc2c2ccccc12	1%[11.4 µM]	8%[11.4 µM]
CC(C)=NOC[C@@H](C)[C@H](OCc1ccccc1)C(C)C	-7%[11.4 µM]	2%[11.4 µM]
O=C(NCc1ccco1)C(c1ccc(F)cc1)N(CC1CCCO1)C(=O)Cn1nnc2ccccc21 (stereo unspecified)	18%	16%
CCCn1c(C)cc(C(=O)CSc2nnc3n(CCC)c(=O)c4ccccc4n23)c1C	4%	-5%
COC(=O)c1cccc(NC(=O)c2cc3sccc3n2C)c1	?	13µM*
N#CC1(O)CCCCC1	4%	19%
COc1ccc(C(=O)N2c3ccc(F)cc3CCC2C)cc1OC (stereo unspecified)	-58%	16%
Cc1ccc(Cl)cc1N1CCN(S(=O)(=O)c2ccc3c(c2)OCCO3)CC1	9%	20%
COc1ccc(S(=O)(=O)NCc2ccco2)cc1-c1nnc2c3ccccc3c(C)nn12	·	-2%
COC(=O)[C@@]1(Cc2ccc(OC)cc2)[C@H]2c3cc(C(=O)N4CCCC4)n(CCc4ccc(OC)c(Br)c4)c3C[C@H]2CN1C(=O)c1ccccc1	?	5µM*
